Source: PubChem BioAssay
An excerpt weighted towards active compounds, which were near 6.2% of everything screened.
SUMO Mot1 rescue – yeast Mot1-301 growth rescue at high temperature, primary screen, SUMOylation pathway inhibitor project, S. cerevisiae, ATP luminescence, 38.5C; S. cerevisiae Mot1-301 growth rescue; percent above DMSO median, 100 means doubled; growth rescue, % at 18.8 µM; 320,000 compounds, 1% hits; AID 2716, 2010;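 active = every valid replicate shows activation above 250% relative to neutral control wells; inactive = the rest, any valid replicate at or below 250%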;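 also: OY570 slx delta 5 strain wells were the positive control but not used for scaling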
AI-2 QS mod – Vibrio harveyi AI-2 quorum sensing modulators, primary screen, JMH597 strain, luminescence/OD600 ratio; 300,000 compounds, 0.4% hits; Vibrio harveyi JMH597 AI-2 luminescence/OD600 ratio, 9 h; active compounds read low; strain lacks LuxN and CqsS sensors; 0 = neutral-control median; activity change, % at 7.5 µM; in the data active = activity change below about -75%, passing the limit was not always enough;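 also: luminescence divided by OD600 gain over 9 h not by final OD600 alone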
Cardio protect – cardioprotection against H2O2-induced cell death, primary screen, uHTS, H9c2 cells, ATPLite luminescence; H9c2 cardiomyocytes, H2O2 injury protection, 2 h; protection from H2O2 cell death, % at 20 µM; 360,000 compounds, 0.63% hits; AID 588492, 2011;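 active = compounds giving at least 50% protection of heart cells from peroxide-induced death in the single-dose screen, raw or plate-pattern-corrected value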;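 also: 0% = DMSO wells with peroxide and 100% = DMSO wells without peroxide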
AHR act – AHR activators, primary screen, cell-based, luminescence, luciferase reporter, human. activation, % at 5 µM. AHR-responsive luciferase reporter cells. Aryl hydrocarbon receptor (Homo sapiens), P35869. AID 2796, 2010. 320,000 compounds, 2.5% hits; in the data active = activation above about 47%;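 also: 0% = vehicle wells and 100% = reference agonist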
NTR1 agonist – agonists of human NTR1, primary screen, imaging, U2OS cells, beta-arrestin-GFP, high content | Neurotensin receptor type 1 (Homo sapiens), P30989 | NTR1-U2OS beta-arrestin-GFP spot imaging, agonist mode | activation, % at 20 µM | 330,000 compounds, 0.17% hits;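 active = activation at or above 40% of the spot to cytoplasm intensity ratio, with at least 20 cells analyzed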;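 also: 0% = DMSO without peptide and 100% = 100 nM NTR1 peptide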
GRIN3A LBD mod – binders of NR3A ligand-binding domain, primary screen, biophysical, differential scanning fluorimetry, uHTS | 340,000 compounds, 2.5% hits | NR3A LBD differential scanning fluorimetry, Tm shift; 0% = protein alone, 100% = glycine-bound protein | Tm shift relative to glycine control, % at 25 µM | AID 1259313, 2017 | Glutamate receptor ionotropic, NMDA 3A (GRIN3A) ligand-binding domain;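 active = melting temperature shift of at least 10% of the positive control shift, at one fixed dose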
AHR act confirm – AHR activators, confirmation, cell-based, luminescence, luciferase reporter, human; 2,300 compounds, 87% hits; shares compounds with AHR act; activation, % at 9 µM; human cells, AHR-responsive luciferase reporter; AID 2845, 2010; in the data active = activation above about 49%;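 also: HepG2 hepatoma cells carrying a DRE-driven firefly luciferase reporter; 0% = vehicle wells and 100% = reference agonist wells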
PXR counter – human PXR activators, counter-screen for AHR activator project, cell-based, luciferase luminescence; shares compounds with AHR act; cell-based PXR reporter; activation, % at 11.6 µM; 2,300 compounds, 88% hits; in the data active = activation above about 11%;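 also: human hepatoma DPX-2 cells expressing full-length human PXR; 0% = DMSO and 100% = reference agonist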
Starred values were filed as active, the others as inactive.

Screening Cc1n[nH]c(C)c1N=Nc1ccc(Br)cc1 returned SUMO Mot1 rescue 110.6, AI-2 QS mod 17.0, Cardio protect -7.9, AHR act 131.7*, NTR1 agonist -0.2, GRIN3A LBD mod -8.3, AHR act confirm 123.1* and PXR counter 20.2*.
`O=[N+]([O-])c1cccc(/C([O-])=C(/C(=S)Nc2ccccc2)[n+]2ccccc2)c1` gave SUMO Mot1 rescue 12.8, AI-2 QS mod 21.4, Cardio protect 0.7, AHR act 82.5*, NTR1 agonist 0.8, GRIN3A LBD mod -2.8, AHR act confirm 43.1 and PXR counter 159.0*.
`N#C/C(=C\c1ccc(N2CCCCC2)o1)C(=O)Nc1cccc(Br)c1` gave SUMO Mot1 rescue 14.7, AI-2 QS mod 26.9, Cardio protect -14.9, AHR act 99.6*, NTR1 agonist -4.0, GRIN3A LBD mod -0.1, AHR act confirm 72.0* and PXR counter 13.4*.
CCN(C(=O)CSc1nccc(=O)[nH]1)c1cccc2ccccc12 was read as SUMO Mot1 rescue -0.7, Cardio protect -0.7, AHR act 0.4, NTR1 agonist 1.1 and GRIN3A LBD mod 3.0.
`O=C(COc1ccc(Cl)cc1Br)OCC(=O)c1ccc[nH]1` gave SUMO Mot1 rescue 1.1, Cardio protect 0.4, AHR act 0.4, NTR1 agonist 3.5 and GRIN3A LBD mod -5.5.
`S=C(Nc1ccc(Cl)cc1)c1nc2ccccc2s1` gave SUMO Mot1 rescue 9.7, AI-2 QS mod -3.6, Cardio protect -7.1, AHR act 129.6*, NTR1 agonist -0.3, GRIN3A LBD mod -1.0, AHR act confirm 111.7* and PXR counter 12.9*.
Screening Fc1ccccc1/C=N/n1cc(-c2ccccc2)[nH]c1=S returned SUMO Mot1 rescue 7.7, AI-2 QS mod 2.2, Cardio protect 7.8, AHR act 86.6*, NTR1 agonist 7.0, GRIN3A LBD mod 2.0, AHR act confirm 112.5* and PXR counter 45.0*.
For Cc1ccc(C)c(C(=O)COC(=O)Cn2c(C)csc2=O)c1 the results were SUMO Mot1 rescue -7.1, AI-2 QS mod 1.9, Cardio protect 2.1, AHR act -0.9, NTR1 agonist -0.9 and GRIN3A LBD mod 0.9.
Screening Cn1c2ccccc2c(=O)c2ccc(NCCc3cccs3)cc21 returned SUMO Mot1 rescue 91.2, Cardio protect 0.6, AHR act 110.6*, NTR1 agonist 9.3, GRIN3A LBD mod -2.8, AHR act confirm -1.7 and PXR counter 112.5*.
Screening COc1ccc(NC(=O)c2sc(=O)n(Cc3ccc4ccccc4c3)c2C)cc1OC returned Cardio protect -2.1.
For O=C(Nc1cc(-c2nc3ncccc3o2)ccc1Cl)c1ccc([N+](=O)[O-])o1 the results were SUMO Mot1 rescue 78.2, AI-2 QS mod -6.3, Cardio protect -5.3, AHR act 8.0, NTR1 agonist 28.4 and GRIN3A LBD mod 0.8.
Cc1ccc(NC(=O)c2noc3c2CCc2ccccc2-3)cc1 was read as AI-2 QS mod 6.4, Cardio protect -15.7, AHR act 101.8*, NTR1 agonist 3.4, GRIN3A LBD mod 1.6, AHR act confirm 133.0* and PXR counter 20.3*.
`COC/C=C/C1=CC2=CC(=O)C(C)(OC(=O)c3cnc4ccccc4n3)C(=O)C2=CN1CCCOC(C)C` (stereo not given) gave SUMO Mot1 rescue -11.7, AI-2 QS mod 36.7, Cardio protect 3.4, AHR act 5.6, NTR1 agonist -1.7 and GRIN3A LBD mod -1.3.
